Pf Dd2 inh = Plasmodium falciparum Dd2 growth inhibition. Potency, µM (doses to about 28.9 µM), inactives show at the highest dose activity, negative = inhibition, usual class: inhibitors. hit rate 4.3% among 120,000. P. falciparum Dd2 growth, SYBR Green, 72 h; active = well fitted inhibition curve with a large enough effect;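 note: plate controls were DMSO vehicle for no effect and reference drug for full effect; nearly all actives have a fitted effect of over 65% in size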
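Infected erythrocytes (Dd2, 0.3% parasitemia, 2.5% hematocrit final) are added to compound in RPMI-1640/Albumax II medium, grown 72 h at 37C in low oxygen, then lysed with saponin/Triton-X containing SYBR Green and read by fluorescence.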
Active calls of the source: *; [ ] = remark or other dose. Shown is part of a subset that was picked to be rich in hits. Potency is the fitted concentration of half-maximal effect.

For Cc1ccc(CSc2nnc(-n3c(=O)c(C#N)cc4c(=O)n5cc(C)ccc5nc43)s2)cc1 the results were Pf Dd2 inh 32%.
Cc1cn2nnc(C(=O)N3CCC(C(=O)Nc4cccc(F)c4)CC3)c2c(=O)[nH]1 was read as Pf Dd2 inh inactive.
Screening COCc1nc(C2CCN(C(=O)Nc3ccc4c(c3)OCCO4)C2)no1 (stereo not given) returned Pf Dd2 inh -21%.
Screening COc1ccc2cc(CN3CCC(N(C)C)C3)c(-c3cccc(C)c3)nc2c1 (stereo not given) returned Pf Dd2 inh 11µM*.
Cc1ccc(CNC(=O)c2ccc3c(c2)N(C)C2CCCCCN2C3=O)cc1C (stereo not given) was read as Pf Dd2 inh inactive.
Screening COc1cccc(CC(=O)N2CCN(c3cc(C(F)(F)F)ncn3)CC2)c1 returned Pf Dd2 inh inactive.
`Cc1ccc([S+](=O)([O-])N2CCc3nc(C)nc(-c4ccc(Cl)cc4)c3CC2)cc1` gave Pf Dd2 inh 13%.
Cc1ccc(CN2CCCC3(COc4ccccc4C(=O)N3)C2)cc1 (stereo not given) was read as Pf Dd2 inh 13µM*.
`Cc1ccc(Cl)cc1NC(=O)CN1C(=O)NC2(CCCCC2)C1=O` gave Pf Dd2 inh 3%.
`Cc1cn2nc(C(=O)NCc3ccccc3Cl)cc2c(N2CCCC2)n1` gave Pf Dd2 inh 8.9µM*.
COc1cc(Cl)c(C)cc1NC(=O)C1CCCN(c2ncnc3onc(-c4ccc(F)cc4)c23)C1 (stereo not given) was read as Pf Dd2 inh 11µM*.
O=C(CCc1nnn2c1CN(C(=O)NCc1ccccc1)CC2)N1CCOCC1 was read as Pf Dd2 inh -16%.
COc1ccccc1NC(=O)CCn1cc(-c2nccn2C)nn1 was read as Pf Dd2 inh -10%.
Screening COCc1noc(-c2ccc(N(C)CC3CC(=O)N(C(C)(C)C)C3)nc2)n1 (stereo not given) returned Pf Dd2 inh -14%.
For NS(=O)(=O)c1ccc(NC(=O)CN2C(=O)COc3ccc(Cl)cc32)cc1 the results were Pf Dd2 inh 0.71µM*.
Screening Fc1ccc(-c2cc(-c3ccccc3)c3c(n2)-c2ccccc2OC3)cc1 returned Pf Dd2 inh inactive.
CS(=O)(=O)c1ccc(CN2CC[C@H](c3nc4ncccc4[nH]3)C2)cc1 was read as Pf Dd2 inh -23%[44.1 µM].
`O=C(CC(c1ccc(Cl)cc1)c1c[nH]c2ccc([N+](=O)[O-])cc12)N1CCOCC1` (stereo not given) gave Pf Dd2 inh -11%.
`CCc1ccc(C2NC(=O)c3[nH]nc(-c4cccc(OC)c4)c32)cc1` (stereo not given) gave Pf Dd2 inh -10%.
`CCOc1ccc(NC(=O)c2c(NCc3cccnc3)sc3c2CCCC3)cc1` gave Pf Dd2 inh 13µM*.
For Cc1ccc(S(=O)(=O)c2cn(Cc3cccc(C)c3)c3cc4c(cc3c2=O)OCO4)cc1 the results were Pf Dd2 inh -11%.
Screening CC(C)n1cnnc1CC1CCN(C(=O)CN(C)S(=O)(=O)c2cccs2)CC1 returned Pf Dd2 inh -23%.
`Cc1ccc(C(=O)N2CCC[C@H]2c2nc(-c3ccccc3)no2)c(C)c1` gave Pf Dd2 inh inactive.
CSc1ncccc1C(=O)N1CCc2nc[nH]c2C1 was read as Pf Dd2 inh -3%.
`Cc1nc(C2CCCN(C(=O)C(C)(C)N)C2)cc(N2CCCC2)n1` (stereo not given) gave Pf Dd2 inh -18%.
For CC(=O)Nc1cc(-c2cc(C(=O)NCc3cc(C)on3)c3c(c2)N(C)CCO3)ccn1 the results were Pf Dd2 inh 7.9µM*.
Screening Cc1ccc(-c2ncc(C(=O)Nc3ccc(F)c(F)c3)c(-c3ccncc3)n2)cc1 returned Pf Dd2 inh -22%.
`O=C([C@H]1O[C@H](CCN2CCN(c3ccccc3)CC2)CC[C@@H]1O)N1CCOCC1` gave Pf Dd2 inh 2%[44.1 µM].
Screening CNC(=O)c1cccc(-c2cnc(Nc3ccccc3)c3c2CCO3)c1 returned Pf Dd2 inh -23%[44.1 µM].
`CCCN(CC1CCOC1)S(=O)(=O)c1cc(F)ccc1OC` (stereo not given) gave Pf Dd2 inh inactive[5.79 µM].
c1ccc(-n2cc(CN3CCCC3c3nc4ccccc4s3)nn2)cc1 (stereo not given) was read as Pf Dd2 inh -8%.
COc1ccccc1N1CCN(C(=O)[C@H]2O[C@H](CCN3CCN(c4ccccc4)CC3)CC[C@@H]2O)CC1 was read as Pf Dd2 inh inactive.
`COc1ccc(-c2ccc3c(c2)C(=O)N2C[C@@H](NS(=O)(=O)c4ccc(F)cc4)C[C@H]2C(=O)N3)cc1` gave Pf Dd2 inh -18%.
`O=C1c2c(nc(COc3cccc(F)c3)n2Cc2ccccc2)NCCN1CC1CC1` gave Pf Dd2 inh -3%[44.1 µM].
Cn1cnnc1CC1CCN(C(=O)Nc2ccccc2)C1 (stereo not given) was read as Pf Dd2 inh -1%.
Cc1cc(C(=O)N2CC(F)(F)C[C@H]2c2nc(C3CC3)no2)c(C)o1 was read as Pf Dd2 inh 3.2µM*.
For Cc1ccc(C(=O)N2CCCN(c3cc(-c4ccc(Cl)cc4)[nH]n3)CC2)cn1 the results were Pf Dd2 inh 6.3µM*.
For O=[S+]([O-])(Nc1cccnc1)c1ccc2c(c1)OCCN(Cc1ccsc1)C2 the results were Pf Dd2 inh -22%[44.1 µM].
COc1ccc(CN2CC[C@H]3COC(=O)N3c3ccc(OC)cc3C2)cc1 was read as Pf Dd2 inh -20%[44.1 µM].
Screening O=C1c2ccccc2CN1C1CCN(Cc2ccc(C(F)(F)F)cc2)CC1 returned Pf Dd2 inh -17%.
`CC(C)c1nc2c(NC(=O)COc3ccccc3)cccn2n1` gave Pf Dd2 inh inactive.
Screening Cc1cccc(NC(=O)C2CCN(S(=O)(=O)c3c(C)noc3/C=C/c3ccco3)CC2)c1C returned Pf Dd2 inh -13%.
For Cc1ccc(CN(C)C(=O)CC(c2ccccc2)c2ccc3c(c2)OCO3)o1 (stereo not given) the results were Pf Dd2 inh inactive.
For CC1CCCCN1C(=O)C(NC(=O)c1cccs1)C1CCN(C(=O)C2CCCC2)CC1 (stereo not given) the results were Pf Dd2 inh inactive.
`O=C(O)CCn1ncc2cc(OC3CCN(C(=O)CC4CC4)CC3)ccc21` gave Pf Dd2 inh -3%[44.1 µM].
C[C@H]1[C@@H]2[C@@H](O)C([C@H](C)C(=O)NC3CC3)CC[C@@]2(C)CC[C@@H]1NC(=O)c1cnccn1 (stereo not given in full) was read as Pf Dd2 inh inactive.
`CCc1nc(N2CCc3ccccc3C2)ncc1C(=O)O` gave Pf Dd2 inh 14%.
For Cc1cnc(CC2CCN(S(=O)(=O)c3ccc4c(c3)CCC4)C2)n1CC1CC1 (stereo not given) the results were Pf Dd2 inh -16%.
Cn1cc(-c2cc(=O)c3ccnc(-c4cccc5[nH]ccc45)c3o2)cn1 was read as Pf Dd2 inh inactive.
For CCCCC(=O)N1c2ccccc2C(C)(c2ccccc2)CC1(C)C (stereo not given) the results were Pf Dd2 inh -20%.
COc1ccc(C(=O)N2[C@@H]3CC[C@H]2CC(NC(=O)c2cnc(C)cn2)C3)c(OC)c1 (stereo not given in full) was read as Pf Dd2 inh 13%.
COc1ccc(CCNC(=O)Cn2cccc2-c2nc(-c3ccc(F)cc3)no2)cc1OC was read as Pf Dd2 inh inactive.
`COC(=O)c1c(NC(=O)c2ccc(S(=O)(=O)N3CCCC(C)C3)cc2)sc2c1CCN(C(C)C)C2` (stereo not given) gave Pf Dd2 inh 8.9µM*.
Screening CCC(C)Cn1c(COc2ccc(OC)cc2)nc2ccccc21 (stereo not given) returned Pf Dd2 inh inactive.
Screening Cc1cc(S(=O)(=O)N[C@@H]2CCOC[C@H]2OCc2cscn2)n(C)n1 returned Pf Dd2 inh -2%.
Screening Cc1ccccc1C(=O)Nc1ccc2nc(N3CCCCC3)cc(C)c2c1 returned Pf Dd2 inh inactive.
O=C(c1ccco1)N1CC(Oc2ccccc2-c2nc(-c3ccccc3)no2)C1 was read as Pf Dd2 inh 4µM*.

Source: PubChem BioAssay (National Center for Advancing Translational Sciences (NCATS))
